# PubChem BioAssay AID1445 (SRMLSC, 2008)
# Out of some 220,000 compounds screened, about 910 (0.41%) were called active. This is one part of a sample in which actives are shown more often than they occur. Measured potencies and affinities stand elsewhere. Values without a mark were called inactive.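 How the source made its calls: active means primary inhibition above the hit cutoff, then over 50% inhibition at one or more dose response concentrations (cut at about 23% in these data, passing the limit was not always enough); inconclusive means conflicting primary data, or primary hits not chosen for dose response; inactive means low primary inhibition, or under 50% at every dose.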
# Biological target: Aminopeptidase N (Plasmodium falciparum (isolate 3D7)) (UniProt O96935)
# Sequence (O96935 whole entry, looked up): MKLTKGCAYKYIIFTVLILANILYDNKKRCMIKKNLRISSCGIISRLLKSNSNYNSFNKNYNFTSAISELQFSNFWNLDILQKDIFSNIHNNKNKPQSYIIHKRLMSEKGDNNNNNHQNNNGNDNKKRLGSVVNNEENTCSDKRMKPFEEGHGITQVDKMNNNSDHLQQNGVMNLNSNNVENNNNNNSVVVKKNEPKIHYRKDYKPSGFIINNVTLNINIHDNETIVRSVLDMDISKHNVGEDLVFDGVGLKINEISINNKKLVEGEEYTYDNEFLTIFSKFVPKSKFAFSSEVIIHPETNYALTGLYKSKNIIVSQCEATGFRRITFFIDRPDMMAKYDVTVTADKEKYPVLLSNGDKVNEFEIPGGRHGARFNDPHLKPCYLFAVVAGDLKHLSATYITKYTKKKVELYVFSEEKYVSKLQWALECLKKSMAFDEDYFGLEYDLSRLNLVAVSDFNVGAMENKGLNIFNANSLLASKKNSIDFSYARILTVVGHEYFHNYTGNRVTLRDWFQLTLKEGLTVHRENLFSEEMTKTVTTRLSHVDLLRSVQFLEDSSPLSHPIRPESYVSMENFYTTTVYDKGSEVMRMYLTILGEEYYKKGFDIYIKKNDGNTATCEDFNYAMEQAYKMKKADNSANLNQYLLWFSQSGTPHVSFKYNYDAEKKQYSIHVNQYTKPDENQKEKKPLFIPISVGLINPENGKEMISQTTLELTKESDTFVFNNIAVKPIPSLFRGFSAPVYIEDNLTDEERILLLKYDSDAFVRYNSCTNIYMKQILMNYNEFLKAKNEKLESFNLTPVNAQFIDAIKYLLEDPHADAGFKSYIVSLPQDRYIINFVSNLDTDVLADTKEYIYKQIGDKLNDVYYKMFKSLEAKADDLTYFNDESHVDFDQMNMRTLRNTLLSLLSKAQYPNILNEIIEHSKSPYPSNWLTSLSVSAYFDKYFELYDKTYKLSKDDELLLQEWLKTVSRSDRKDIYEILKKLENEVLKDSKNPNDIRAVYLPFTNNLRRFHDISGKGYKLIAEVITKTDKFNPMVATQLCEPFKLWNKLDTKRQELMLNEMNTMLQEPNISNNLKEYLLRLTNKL
# Experiment: P. falciparum M1AAP inhibitors, biochemical, fluorogenic H-Leu-NHMec substrate, 1536-well (AID 1445);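 further: plate controls were DMSO full reaction for no effect and no enzyme background for full effect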
# Details: recombinant M1AAP, H-Leu-NHMec fluorogenic kinetic assay; at 30 µM, hits give high values unless noted
row,SMILES,inhibition
1,O=C(O)c1ccccc1C(=O)NNc1cccc(Cl)n1,0.28%
2,O=C(CS)Nc1ccc2ccccc2c1,6.21%
3,COc1ccc(Oc2cc(C)c3cccc(C)c3n2)cc1,-2.89%
4,CS(=O)(=O)N1CCC(C(=O)NCc2ccc(F)cc2)CC1,12.5%
5,O=C(NC1CCCCCCC1)c1ccc2c(c1)N(Cc1ccc(F)cc1)C(=O)CS2=O (stereo not drawn),23.5% (active)
6,COc1cc(/C=C/C(=O)O)cc(S(=O)(=O)Nc2ccc3nc(C)sc3c2)c1OC,3.42%
7,O=C(CCc1ccc(S(=O)(=O)NCc2ccccc2)cc1)NCc1cccnc1,6.09%
8,COc1cccc(-c2nnc(SCC3CNC(=O)O3)n2-c2ccc(Cl)cc2)c1 (stereo not drawn),3.85%
9,O=C(CSc1nc2c(c(=O)[nH]1)CCC2)Nc1cccc(Cl)c1,1.88%
10,Cc1ccc(C)c2[nH]c(=O)c(C(c3nnnn3Cc3ccccc3)N3CCc4ccccc4C3)cc12 (stereo not drawn),7.95%
11,CC(C)CCNC(=O)C(c1ccco1)N(CCCO)C(=O)Cn1nnc(-c2ccc(F)cc2)n1 (stereo not drawn),2.71%
12,C=CCNC(=S)Nc1ccc(C(N)=O)cc1,4.91%
13,CN(CC(=O)N1CCCCCC1)S(=O)(=O)c1ccc(Br)s1,8.78%
14,O=C(c1ccccc1)N1CCC(O)(c2ccc3c(c2)OCO3)CC1,-2.13%
15,COc1ccc(-c2[nH]c(-c3ccc(C)cc3)nc2SCC(=O)NC2CCCC2)cc1,1.57%
16,CC1=NN(c2ccccc2)C(=O)C1C=Nc1ccc(N(C)C)cc1 (stereo not drawn),12.8%
17,Cc1ccc(-c2csc(NC(=O)CSc3nc4ccccc4[nH]3)n2)cc1,7.06%
18,COC(=O)C1=C(C(=O)OC)[C@@H]2N(Cc3ccccc3)c3ccccc3[C@@]23C[C@@H](C(=O)OC)N=C3N1,7.23%
19,Cc1ccc(S(=O)(=O)NN=C2CCN(Cc3ccccc3)CC2)cc1,4.22%
20,CCC(=O)NC(=S)NNC(=O)COc1ccc(Br)cc1,-1.75%
21,O=S(=O)(Nc1cccnc1)c1cccc(Cl)c1,-0.41%
22,COc1cc(/C=C2\SC(=N)N(c3ccc4c(c3)OCO4)C2=O)cc(OC)c1O,5.15%
23,CCC(C(=O)Nc1ccncc1)c1ccccc1 (stereo not drawn),2.45%
24,Cc1ccccc1CS(=O)(=O)c1cn(CC(=O)N2CCC(C)CC2)c2ccccc12,9.75%

row,SMILES,inhibition
1,Cc1cc(-c2nc3c4c5c(sc4[nH]c(=O)n3n2)CCC5)c(C)o1,27.1% (active)
2,O=C(O)CCC(=O)NNC(=O)c1cccc(Cl)c1,8.54%
3,COCCNc1oc(-c2ccc(C)cc2)nc1C#N,19.1%
4,CCO/C=C1\C(=O)N(c2ccccc2)C(=O)c2ccccc21,-1.51%
5,CCOc1cc(/C=N\NC(=O)c2ccc(C)nc2)cc([N+](=O)[O-])c1O,19.1%
6,Cc1cc(C)n2nc(C(=O)NCc3ccco3)cc2n1,8.12%
7,CCOc1c(Cl)cnn(-c2ccc(C)cc2)c1=O,-0.82%
8,CC(C)(C)NC(=O)CN(C(=O)CS(=O)CC(=O)Nc1ccc(F)cc1)c1ccc(Cl)cc1 (stereo not drawn),3.41%
9,CCOc1ccc(C(=O)N[C@H](C(=O)Nc2ccc(OC)c(S(=O)(=O)N3CCOCC3)c2)C(C)C)cc1,2.14%
10,COc1cc(C2c3c(-c4cc(C)cc(C)c4O)n[nH]c3C(=O)N2CCCO)cc(OC)c1OC (stereo not drawn),28.3% (active)
11,COc1ccc(-c2nn(-c3ccccc3)cc2/C=C/C(=O)N2CCN(c3ccccn3)CC2)cc1,1.49%
12,Cn1c(CNc2nc3ccccc3n2C)nc2ccccc21,-11.6%
13,CN1CCN(c2oc(/C=C/c3ccccc3)nc2C#N)CC1,16.3%
14,COc1cccc(NC(=O)CSc2nc3n[nH]c(C)c3c(=N)n2-c2cccc(OC)c2)c1,1.29%
15,Oc1ccc(-c2nc(=S)[nH][nH]2)cc1,44.3%
16,CCn1c(SCC(=O)N2CCCC2)nnc1-c1ccc(S(=O)(=O)N2CCCCCC2)cc1,17.8%
17,COc1c(O)cc2c(c1O)C(=O)CC(c1ccccc1)O2 (stereo not drawn),4.17%
18,CC(C)Oc1ccc2ccccc2c1C=O,23.8% (active)
19,O=C(CCc1nc2ccccc2[nH]1)Nc1ccccc1F,-0.01%
20,CC(C)C(=O)NCCc1nc2ccccc2n1CCCOc1ccc(Cl)cc1,10.4%
21,O=C(CN(c1ccccn1)S(=O)(=O)c1ccccc1)Nc1ccccc1,-0.68%
22,CCOCCCNS(=O)(=O)c1ccc(OC)c(Cl)c1Cl,-1.01%
23,Cc1cc(C(=O)Nc2sc3c(c2C#N)CCC3)no1,23.7% (active)
24,Cc1onc(-c2c(Cl)cccc2Cl)c1COC(=O)c1ccc(Cl)cc1,0.11%

row,SMILES,inhibition
1,Cc1cccc(C)c1NS(=O)(=O)c1ccc(OCCNS(C)(=O)=O)cc1,-0.18%
2,Cc1nc(NC2=NCN(CCCN3CCOCC3)CN2)nc2c(C)cccc12,29.4% (active)
3,Cc1cccc(Nc2nc(N)nc(CN3CCN(C)CC3)n2)c1,9.59%
4,CCn1c(COc2cccc(C)c2C)nnc1SCC(=O)Nc1cc(C)on1,7.39%
5,Cc1ccc2[nH]c(=O)c(CN(Cc3ccco3)S(=O)(=O)c3c(C)ccc4nsnc34)cc2c1,24.1% (active)
6,CN1CCN(Cc2nc3ccccc3c(=O)n2Cc2nc(-c3ccc([N+](=O)[O-])cc3)cs2)CC1,11.9%
7,CCOCCc1nnc(NC(=O)Cc2ccccc2)s1,7.8%
8,CC1(CC(=O)N/N=C/c2cc([N+](=O)[O-])c(O)cc2O)OCCO1,9.24%
9,O=C1CCC(C(=O)OCc2ccccc2)N1 (stereo not drawn),2.24%
10,COc1ccc(C(=O)NC(=S)Nc2ccc(N3CCOCC3)c(Cl)c2)cc1[N+](=O)[O-],14.5%
11,CCCN=C(C)C1=C(O)c2ccccc2C1=O,3.71%
12,Cc1ccc(Cn2c(O)c(N=O)c3ccccc32)cc1,4.37%
13,Cc1ccc(-c2csc3ncn(CC(=O)N4CCOCC4)c(=O)c23)cc1C,16.1%
14,CSc1cc(-c2ccccc2)n(C)c(=O)c1C#N,3.47%
15,CCCCn1nnnc1NCc1cccnc1,4.66%
16,c1ccc(-c2ccc(CN3C[C@@H]4C(c5ccccc5)C5(c6ccccc6)CC4(C5)[C@H]3c3ccccc3)cc2)cc1 (stereo partly drawn),-2.33%
17,O=C(O)CSc1cc(C(=O)c2ccccc2O)cn2c(=O)c3c(-c4ccccc4)csc3nc12,17.9%
18,O=C(Nc1ccccc1Oc1ccccc1)c1cccc([N+](=O)[O-])c1,6.7%
19,COc1ccc(NC(=O)c2oc3ccccc3c2NC(=O)c2ccc3c(c2)OCO3)cc1,2.18%
20,O=C(CSc1nc(O)c(Cc2ccccc2)c(=O)[nH]1)N1CCOCC1,0.8%
21,COC(=O)CN1C(c2ccc(Cl)cc2)=Nc2ccc(Cl)cc2C1c1ccccc1 (stereo not drawn),8.62%
22,COc1ccc(C2/C=C\CN(Cc3ccco3)CC(=O)N2Cc2ccc(F)cc2)cc1 (stereo not drawn),4.94%
23,COC(=O)c1cc2oc(C)cc2n1CC(=O)N(C)c1ccccc1,24.4% (active)
24,CCC(=O)Oc1oc(-c2ccccc2)nc1C=Nc1ccc(C)cc1,1.55%

row,SMILES,inhibition
1,CCc1nnc(NS(=O)(=O)c2ccc(NC(=S)NC(=O)/C=C/c3ccccc3)cc2)s1,13.3%
2,Cc1ccccc1-c1cnn(-c2cccc([N+](=O)[O-])c2)c1N,1.77%
3,COc1ccc(-n2c(=O)c3c4c(sc3n(CC(N)=O)c2=O)CCCCC4)cc1,4.45%
4,Cc1ccc(S(=O)(=O)Nc2ccccc2C(=O)OC(C)C(=O)Nc2ccc3ccccc3c2)cc1[N+](=O)[O-] (stereo not drawn),-0.95%
5,CC(C)(C)NC(=O)CSc1nnc(SCC(=O)NC(C)(C)C)s1,1.09%
6,NS(=O)(=O)c1ccc(CCNC(=O)COC(=O)CCc2ccccc2)cc1,-2%
7,C/C(=N/N1CCN(c2ccccn2)CC1)c1ccc([N+](=O)[O-])cc1,-1.3%
8,Cc1ccc(S(=O)(=O)N2CCCC2C(=O)Nn2cnnc2)cc1 (stereo not drawn),-0.66%
9,CC(C)COC(=O)N(C)c1ccc(C(O)(C(F)(F)F)C(F)(F)F)cc1,11.6%
10,CC(C)Nc1nc(NNc2nc(Cl)nc(NC(C)(C)C)n2)nc(NC(C)C)n1,-3.65%
11,COc1ccc(C2CC(c3ccccc3)=NN2C(=O)COC(=O)C2CC2)cc1 (stereo not drawn),8.28%
12,Cc1c2c(nc3c(C(=O)NC4CCCCC4C)cnn13)CCCC2 (stereo not drawn),3.74%
13,CC(=O)c1sc2nc(C)cc(C)c2c1N,3.82%
14,CC1Cc2cc(/C(O)=C3\C(=O)C(=O)N(CCN(C)C)C3c3ccccc3F)ccc2O1 (stereo not drawn),-2.37%
15,Cc1ccc(C)c(NC(=O)c2ccccc2NS(=O)(=O)c2cc([N+](=O)[O-])ccc2C)c1,8.58%
16,CCCc1[nH]nc2c1C1(CCN(C(=O)OCc3ccccc3)CC1)C(C#N)=C(N)O2,3.73%
17,COc1ccccc1NC1=NC(C)(C)N=C(N)N1,0.34%
18,CCOCCCNC(=O)CCC(=O)NNc1nc2ccccc2c2nc(C)nn12,1.55%
19,O=C(COc1ccc(Cl)cc1)NNC(=O)C(=O)N1CCCCC1,32.2%
20,Cc1cccc(NC(=O)CN2C(=O)S/C(=C\c3ccc(-c4cccc(C(=O)O)c4C)o3)C2=O)c1,2.36%
21,Cc1cc(C)c(S(=O)(=O)N2CCN(C)CC2)c(C)c1,4.18%
